Test results as given in PubChem BioAssay AID720540 (National Center for Advancing Translational Sciences (NCATS), 2013).
Hit rate of the full screen: of about 1,300 compounds, about 460 (35%) were called active. Inconclusive results (about 39%) are left out. The call rests on the fitted dose curve; in most records, active means well fitted inhibition curve with a large enough effect; inconclusive means small, poorly fitted or top-dose-only effect; inactive means flat fitted curve, though single readings scatter. The list shows a part of the results.

What follows are compounds tested against Protein phosphatase EYA2 (Homo sapiens) (UniProt O00167) (assay: qHTS for Inhibitors of the Phosphatase Activity of Eya2: Confirmatory Assay for Cherry-picked Compounds). Conditions: purified EYA2 phosphatase activity, qHTS confirmation; series mostly up to 46.1 µM.
How it was run: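 Eya2 (0.2 uM working solution) preincubated 10 min at room temperature with compound in pH 7.5 HEPES buffer with MgCl2, BSA, DTT. OMFP added (50 uM working solution), 10 min more; fluorescence 485/525 nm, normalized to EGTA and DMSO.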
Further: nearly all actives have a fitted effect of over 65% in size.
Potency means the concentration at half of the fitted maximal effect.

Protein phosphatase EYA2 (Homo sapiens), sequence (O00167 whole entry, looked up): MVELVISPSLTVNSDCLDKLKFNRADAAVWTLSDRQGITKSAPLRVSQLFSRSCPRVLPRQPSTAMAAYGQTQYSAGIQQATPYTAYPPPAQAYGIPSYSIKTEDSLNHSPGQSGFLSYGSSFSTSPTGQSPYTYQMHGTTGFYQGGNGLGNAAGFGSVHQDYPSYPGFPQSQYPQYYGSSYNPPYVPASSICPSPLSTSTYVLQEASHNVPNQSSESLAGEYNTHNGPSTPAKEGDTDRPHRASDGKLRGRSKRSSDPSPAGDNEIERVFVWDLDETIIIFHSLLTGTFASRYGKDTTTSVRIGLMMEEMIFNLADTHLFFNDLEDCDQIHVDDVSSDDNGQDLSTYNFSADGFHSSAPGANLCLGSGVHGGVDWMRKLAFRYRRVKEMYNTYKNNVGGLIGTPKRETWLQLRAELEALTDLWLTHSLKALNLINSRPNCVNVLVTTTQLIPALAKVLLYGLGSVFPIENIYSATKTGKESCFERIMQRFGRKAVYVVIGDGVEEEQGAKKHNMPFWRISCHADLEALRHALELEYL

Compound	Potency
O=C(O)c1cccc(Nc2nc(-c3ccccc3)nc3ccccc23)c1	9.53 µM (active)
CCC(C)c1ccc2oc(-c3ccc(NC(=O)c4ncn[nH]4)cc3)nc2c1 (centres undefined)	15.1 µM (active)
C[C@@]12CCC=C[C@H]1[C@H](c1ccc3ccccc3c1/C=C/c1ccccc1)N(Cc1ccccc1)C2=O	inactive
N#CC1=C(N)n2c(s/c(=C\c3cccs3)c2=O)=C(C#N)C1c1cccs1 (centres undefined)	19 µM (active)
O=C(O)c1ccc2c(=O)n3cc(C(=O)c4ccccc4O)cc(Cl)c3nc2c1	15.1 µM (active)
CCOc1ccc2[nH]c3nc(SCC(=O)NC4CCCC4)nnc3c2c1	inactive
O=C(/C=C/c1ccccc1)Oc1cccc2cccnc12	6.75 µM (active)
COc1cc(/C=C2/C=Cc3ccccc32)ccc1N(C)C	6.75 µM (active)
Cc1ccc(O)c(C(=O)c2cnc3c(c2)c(-c2ccc(F)cc2)c(C#N)c(=O)n3C)c1	inactive
CC(=O)Oc1ccccc1C(=O)Oc1ccc(/C=N/n2cnnc2)cc1	16.9 µM (active)
Cc1cc2oc(C(=O)N3CCN(Cc4ccccc4)CC3)c(C)c2cc1C	inactive
Cc1c(CC(=O)NCCCC(=O)O)c(=O)oc2cc3occ(-c4ccccc4)c3cc12	19 µM (active)
COc1cc(CNCc2ccc(OC)cc2OC)cc(OC)c1	inactive
O=C(NN1C(=O)/C(=C\c2ccc(O)c([N+](=O)[O-])c2)SC1=S)c1ccccc1Cl	12 µM (active)
O=C(O)c1ccc(Nc2nc(-c3ccccc3)nc3ccccc23)cc1	8.49 µM (active)
CN(C)c1ccc(/C=C2\C(Cl)=Cc3ccccc32)cc1	5.36 µM (active)
Cc1cc(C)c(OCCCCN(C)Cc2ccccc2)c(C)c1	inactive
COc1cc(OC)c(OC)cc1CCC(C)NCCC(c1ccccc1)c1ccccc1 (centres undefined)	8.49 µM (active)
N#C/C(=C\c1ccc(-c2ccc(C(=O)O)cc2)o1)C(=O)Nc1ccc(F)cc1	16.9 µM (active)
CN(Cc1ccccc1F)c1nc(-c2cccnc2)nc2ccccc12	inactive
Nc1ccc2c(c1Cl)C(=O)c1ccc(N)c(Cl)c1C2=O	3.01 µM (active)
COc1ccc(CNC(=O)C2CCN(S(=O)(=O)c3ccc4nc5c(c(C(=O)O)c4c3)CCCC5)CC2)cc1	15.1 µM (active)
COc1ccc(N2CCN(Cc3ccc(Br)s3)CC2)cc1	10.7 µM (active)
CCOc1ccc(NC(=O)C2CC(=O)N(CCc3ccc(OC)c(OC)c3)C2)cc1OCC (centres undefined)	12 µM (active)

Compound	Potency
O=C(O)CCc1c2ccc(=O)c(O)c-2oc2c(O)c(O)ccc12	1.69 µM (active)
FC(F)(F)c1ccc(CN2C[C@@H]3C(c4ccc(Cl)nc4)C4(c5cccnc5)CC3(C4)[C@H]2c2ccccc2)cc1 (some centres undefined)	inactive
O=C(NC1CC1)c1ccc2nc(-c3ccco3)c(-c3ccco3)nc2c1	13.5 µM (active)
COc1cc2c(cc1OC)-c1cc(Nc3ccccc3)nc(=O)n1CC2	6.75 µM (active)
CCc1nnc(NS(=O)(=O)c2ccc(NCc3cc(Cl)cc(Cl)c3O)cc2)s1	2.39 µM (active)
COc1ccc(N2CCN(C(=O)c3cc(-c4cc(OC)ccc4OC)nc4ccccc34)CC2)cc1	16.9 µM (active)
CSCCC(=O)Nc1nc(-c2ccccn2)cs1	19 µM (active)
COc1ccc(-c2csc(-c3ccc(C(=O)O)cc3)n2)cc1	inactive
O=C(Oc1ccc(C(=S)N2CCOCC2)cc1Br)c1ccccc1F	16.9 µM (active)
CC(C)[C@H](NC(=O)c1ccccc1)C(=O)NC1CCCCCCC1	inactive
Cn1c(=O)n(Cc2ccc(F)cc2)c(=O)c2c1nc1n2CCN1Cc1ccco1	16.9 µM (active)
Cc1ccc(-n2nnnc2C(=Cc2ccc(N(C)C)cc2)c2nnnn2-c2ccc(C)cc2)cc1	inactive
CC1CCc2c(sc(NC(=O)/C=C/c3cccs3)c2C(=O)O)C1 (centres undefined)	19 µM (active)
COc1ccccc1Nc1cc(C)nc2c(C)ccc([N+](=O)[O-])c12	19 µM (active)
CNc1ccc(/C=C2\C=Cc3ccccc32)cc1OC	7.57 µM (active)
O=C1C(=O)C(c2ccc(O)cc2O)Oc2cc(O)cc(O)c21 (centres undefined)	8.49 µM (active)
CC(C(=O)c1ccc(Br)cc1)[n+]1cccc2ccccc21 (centres undefined)	inactive
COc1ccc(-c2cn(Cc3ccc4c(c3)C(=O)c3ccccc3C4=O)nn2)cc1	inactive
CCC(C)Nc1ccc(NC(C)CC)cc1 (centres undefined)	0.0953 µM (active)
COc1cc(CNC(=O)Nc2nc(C(N)c3ccccc3)cs2)cc(OC)c1OC (centres undefined)	19 µM (active)
CC1Cc2ccccc2N1C(=O)C1CCCN1S(=O)(=O)c1ccc(Cl)cc1 (centres undefined)	inactive
CN(C)c1ccc(C2C=Cc3ccccc32)c2ccccc12 (centres undefined)	9.53 µM (active)
COc1ccccc1NC(=O)C1=C(C)NC2=C(C(=O)CC(c3ccc(OC)c(OC)c3)C2)C1c1coc2ccccc2c1=O (centres undefined)	21.3 µM (active)
COc1ccc(N(CC(=O)N2CCCCC2)S(=O)(=O)c2c(C)nn(C)c2C)cc1	inactive

Compound	Potency
O=C(O)c1cccc(N2C(=O)c3cccc(Oc4ccc(Cl)cc4)c3C2=O)c1	inactive
CCOC(=O)c1ccc(NC(=S)N2CCN(CCN=CC3=C(O)CC(c4ccccc4)CC3=O)CC2)cc1 (centres undefined)	inactive
CC(C)Cc1nc2oc3c(=O)[nH]cnc3c2c2c1CCC2	19 µM (active)
O=C1C(NS(=O)(=O)c2ccc(Br)cc2)=C(N2CCCCC2)C(=O)c2ccccc21	8.49 µM (active)
O=C(Nc1nc2c(F)cc(F)cc2s1)c1ccc([N+](=O)[O-])o1	inactive
Cc1cnc2ccc(I)cc2c1/C=C/c1ccc(N(C)C)cc1	7.57 µM (active)
Cc1cc(C(=O)COC(=O)c2ccc(O)cc2)c(C)n1CCc1ccc(F)cc1	inactive
COc1ccc(S(=O)(=O)N2CCN(C(=O)c3cc4c(s3)CCC4)CC2)cc1	inactive
O=S(=O)(Nc1cccc2cccnc12)c1ccccc1Br	16.9 µM (active)
O=C(NC1CCCC1)c1cc(=O)[nH]c2ccccc12	inactive
Clc1cccc(-c2ccc(CNCc3ccccn3)o2)c1	19 µM (active)
COc1ccc2c(c1)C=C/C2=C\c1ccc(N(C)C)cc1	5.36 µM (active)
CC(=O)Oc1cccc2c1C(=O)C1CC=CC(OC(C)=O)C1C2=O (centres undefined)	15.1 µM (active)
CS(=O)(=O)c1ccc(C(=O)Nc2nc(-c3ccco3)c(-c3ccco3)s2)cc1	12 µM (active)
CCCCC1=CC2=C(c3ccco3)C(=O)C(C)(OC(=O)c3ccc(OC)cc3)C(=O)C2=CN1CCc1ccccn1 (centres undefined)	inactive
CC1C(c2ccccc2)=Nn2c(=O)n(-c3ccccc3)c(=O)n21 (centres undefined)	inactive
CCN(CC)c1ccc(NC(=O)COC(=O)CSc2ccc(Br)cc2C)cc1	12 µM (active)
O=C(O)c1cc(N2N=C(C(F)(F)F)/C(=C/C=C/c3ccco3)C2=O)ccc1Cl	1.51 µM (active)
O=C(Oc1ccc(C(=S)N2CCOCC2)cc1Cl)c1ccccc1F	8.49 µM (active)
COc1ccc(-c2c(N)cnc(C(=O)O)c2C)c(OCc2ccccc2)c1OC	19 µM (active)
CCCCC(=O)NC(c1ccco1)c1cc(Cl)c2cccnc2c1O (centres undefined)	3.38 µM (active)
CC(=O)Nc1ccc(S(=O)(=O)N2C3CCCC2CC(NC(=O)C2CCCCC2)C3)cc1 (centres undefined)	inactive
CCSc1nnc(-c2ccc(S(=O)(=O)N3CCOCC3)cc2)n1C	inactive
CCOc1ccc(S(=O)(=O)NCc2ccc(C)cc2)c2cccnc12	inactive

Compound	Potency
COc1ccc(C(=O)Nc2nc(-c3ccccn3)cs2)cc1S(=O)(=O)N1CCOCC1	1.51 µM (active)
CNc1ccc(C=C2C=Cc3ccccc32)cc1	15.1 µM (active)
Cc1ccc(NC(=O)c2ccc3c(c2)OCO3)cc1S(=O)(=O)N1CCOCC1	9.53 µM (active)
O=C(O)CCCCCNS(=O)(=O)c1cccc2c1C(=O)c1ccccc1C2=O	6.01 µM (active)
Cc1cc(NC(=O)CSc2nnc(Nc3ccccc3F)s2)no1	inactive
O=C(Cc1cccs1)Nc1ccc2c(c1)C(=O)OC2	inactive
Clc1ccc(-n2nnnc2-c2cnc3ccccc3c2-c2ccccc2)cc1	inactive
Cc1nc(-n2[nH]c3c(c2=O)CCCC3)[nH]c(=O)c1Cc1ccccc1	19 µM (active)
Cc1c(CCC(=O)O)c(=O)oc2c(C)c(OCc3cc4c(cc3Cl)OCO4)ccc12	9.53 µM (active)
COc1cc(N(C)C)c(OC)cc1/C=C1\C=Cc2ccccc21	5.36 µM (active)
Cc1ccccc1NC(=O)CSc1ccc(-c2ccccn2)nn1	4.26 µM (active)
CCOc1ccc(/C=C2\SC(=S)N(CCC(=O)Nc3ccc(C(=O)O)cc3)C2=O)cc1	19 µM (active)
O=C(O)CSCc1nc2cccnc2n1C1CCCCC1	inactive
CCOC(=O)C1=C(COC(=O)CCOc2ccccc2)NC(=O)NC1C (centres undefined)	inactive
O=C1C(NS(=O)(=O)c2cccs2)=C(N2CCN(Cc3ccccc3)CC2)C(=O)c2ccccc21	13.5 µM (active)
CCOc1ccc(Nc2nc(N)nc(CN(C)C3CCCCC3)n2)cc1	inactive
COc1ccc(-c2nnc(NC(=O)c3ccc(S(=O)(=O)N(C)CC4CCCO4)cc3)o2)c(OC)c1 (centres undefined)	21.3 µM (active)
CN(C)C(C)(C)C#CC(O)(c1ccccc1)c1ccccc1	inactive
O=C1C=CC(=O)c2c(O)c(N3CCN(CCOCCO)CC3)c(Br)c(O)c21	13.5 µM (active)
O=C(OCC(=O)c1ccc(Cl)cc1Cl)c1ccccn1	19 µM (active)
O=S(=O)(c1ccc(Cl)cc1)N1CCOCC1	inactive
Cc1[nH]c2ccc(C(=O)OC(C)C(=O)N(C)c3ccccc3)cc2c1C (centres undefined)	inactive
